The list is not random: actives were taken first. Their share in the collection is about 8.3%.
FBPA Giardia inh – Giardia lamblia aldolase inhibition. 290,000 tested, 0.71% active. A8B2U2. purified Giardia FBPA. AID 2451. Potency, µM (doses to about 59.6 µM), hits mostly inhibitors; note: nearly all actives have a fitted effect of over 55% in size
Target sequence (A8B2U2 whole entry, looked up): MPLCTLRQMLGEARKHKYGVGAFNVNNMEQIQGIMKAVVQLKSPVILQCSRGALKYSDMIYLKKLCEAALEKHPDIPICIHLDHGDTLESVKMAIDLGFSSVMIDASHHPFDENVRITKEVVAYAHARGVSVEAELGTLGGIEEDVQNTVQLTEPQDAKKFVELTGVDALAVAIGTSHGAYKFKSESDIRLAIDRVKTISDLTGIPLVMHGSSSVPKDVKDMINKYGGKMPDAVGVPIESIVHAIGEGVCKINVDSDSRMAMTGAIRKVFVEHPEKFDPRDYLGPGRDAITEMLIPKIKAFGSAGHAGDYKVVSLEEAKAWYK
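40 nM FBPA preincubated 10 min at RT with compound (up to 57.5 uM final), then substrate plus GAPDH/TPI/NAD/arsenate coupling and diaphorase/resazurin added. Fluorescence read after 20 min at RT, 525/598 nm.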
HCMV antiviral – human cytomegalovirus inhibition | AID 1259415 | HFF cells, HCMV-luciferase reporter, 72 h; active compounds read low | activity change, negative = inhibition, % at 57.5 µM | 410,000 tested, 4.5% active; in the data active = activity change below about -60%; inconclusive = no clear call, values can overlap the other calls; inactive = above about -39%
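Cell-based, HFFs, 1000 cells/well, 16 h 37C; cpds in DMSO + HCMV-luc, MOI 1 PFU/cell; 72 h 37C; OneGlo luminescence after 5 min RT; norm. to buffer vs Salinomycin 10uM.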
Lassa entry inh – blocks Lassa virus binding to or entry into cells; Lassa virus pseudotype entry inhibition, cell reporter; 300,000 tested, 1.2% active; AID 540256; Potency, µM (doses to about 37.9 µM), most hits filed as inhibitors; calls by dose curve; tested in HEK293 cells; note: nearly all actives have a fitted effect of over 50% in size
HCV inh – inhibitors of hepatitis C virus infection; Huh7.5.1 HCVcc-Cre infection, luciferase reporter, 44 h; Potency, µM (titrated, usually from 41.8 µM), most hits filed as inhibitors; 340,000 tested, 3.4% active; AID 651820
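Reporter virus HCVcc-Cre (~0.5 moi) infects cells exposed to compound; seeding density 1,000 cells/well with 4 h settling beforehand. Luminescence, 15 sec read, taken 44 h post-infection following a 15 min RT substrate incubation.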
FMDV inh – antivirals against foot and mouth disease virus | FMDV antiviral cell-based qHTS | Potency, µM (doses to about 57.9 µM), usual class: inhibitors | 410,000 tested, 1.2% active; calls by dose curve; tested in HEK293T cells; note: read-out not given here; nearly all actives have a fitted effect of over 45% in size
Marburg entry inh – inhibitors of Marburg virus binding or cell entry; Marburg virus pseudotyped entry inhibition, cell reporter; 300,000 tested, 1.8% active; Potency, µM (doses to about 37.8 µM), actives largely listed as inhibitors; calls by dose curve; tested in HEK293 cells
Numbers stand for hits; i = inactive; ? = inconclusive; nt = no result shown; [ ] = dose if it differs, or a comment. Unless noted, calls come from the whole dose curve; as a rule, active = well fitted curve in the direction sought with a large enough effect; inconclusive = small, poorly fitted or top-dose-only effect, or another doubt; inactive = no such curve, though single readings can be large; an effect the other way counts as inactive or inconclusive.

SMILES	FBPA Giardia inh	HCMV antiviral	Lassa entry inh	HCV inh	FMDV inh	Marburg entry inh
c1ccc(Nc2ccccn2)cc1	i	i	i	i	i	i
COc1ccc(NC(=O)Nc2ccccc2SC)cc1OC	i	i	nt	?	i	nt
OC1(c2ccc(Cl)c(C(F)(F)F)c2)CCN(CCCC(c2ccc(F)cc2)c2ccc(F)cc2)CC1	i	-99	nt	nt	nt	nt
CCN1CCN(CC2COc3ccccc3O2)CC1 (centres undefined)	?	-64	nt	i	i	nt
CCN(CC)C1=NC(=[N+](CC)CC)c2ccccc21	i	-103	?	?	?	?
COc1cccc(-n2c(SC)nnc2C2CCN(Cc3cccc(OC)c3O)CC2)c1	nt	nt	nt	nt	i	nt
Cc1ccc[n+](C(C)C(=O)c2ccc(Cl)cc2)c1 (centres undefined)	i	i	nt	i	i	nt
CCN(CC)C(=O)c1cc2c(=O)n3cccc(C)c3nc2s1	i	i	i	i	i	?
CCOC(=O)N1CCN(c2ncc3c(n2)CC(c2ccc(Cl)cc2)CC3=O)CC1 (centres undefined)	nt	-103	?	nt	?	i
Cc1nc(C(F)(F)F)ccc1C(=O)N1CCC1(C)C(=O)NS(=O)(=O)c1cccc(Cl)c1 (centres undefined)	nt	-91	nt	nt	i	nt
CC(NC(=O)C1CCN(S(=O)(=O)c2cccc3nonc23)CC1)c1ccccc1 (centres undefined)	i	-88.0	i	i	i	i
COc1ccc(-n2nnc3c(SC(C(C)=O)C(=O)N(C)C)ncnc32)cc1 (centres undefined)	nt	i	nt	i	32µM	nt
CCOC(=O)C1CCN(C(=O)c2c(C)nn(-c3ccc(F)cc3)c2-n2cccc2)CC1	nt	i	i	nt	i	nt
CCn1c(SCC(=O)N/N=C/c2ccc(OC)c(OC)c2)nc2ccccc21	i	i	i	i	i	i
O=c1c(Cl)c(Cl)cnn1Cc1ccccc1Cl	i	-101	13µM	2.8µM	25µM	6.5µM
Cn1c(NCC(O)c2ccccc2)nc2c1c(=O)n(Cc1ccc(Cl)c(Cl)c1)c(=O)n2C (centres undefined)	nt	?	?	?	14µM	?
CCC(C)CCN1C(Nc2ccccc2)=NC[C@@H]1Cc1ccccc1 (some centres undefined)	i	-100	nt	i	?	nt
COc1cc(-c2cc(C)c3c(OC)ccc(OC)c3n2)cc2c1OCCN(C(=O)C(C)c1n[nH]c(=O)c3ccccc13)C2 (centres undefined)	nt	nt	nt	nt	i	nt
NS(=O)(=O)c1ccc(CNc2ncnc3sccc23)cc1	i	i	i	i	i	i
OC(CON=C1c2ccccc2-c2ccccc21)CN1CCNCC1 (centres undefined)	?	i	?	2.5µM	i	?
COc1ccccc1N(C)S(=O)(=O)c1ccc(C(=O)Nc2nc(C)cs2)cc1	i	i	?	?	28.2µM	16.4µM
CC1CC=CC2C1C(=O)N(Cc1ccccc1)C2c1ccc(/C=C/c2ccccc2)cc1F (centres undefined)	i	nt	nt	nt	nt	nt
Cc1cc(=O)[nH]c2nnc(SCC(=O)Nc3ccc(OC(F)(F)F)cc3)n12	nt	i	i	nt	i	nt
Cc1ccccc1/C=C\c1nc2ccccc2c(=O)n1Cc1ccccc1	i	i	i	i	?	?
CCC(C)(C)NS(=O)(=O)c1cc(-c2cc(C)no2)ccc1C	nt	i	i	nt	i	nt
CCOC(=O)c1ccc(NC(=S)NC(=O)c2cncc(Br)c2)cc1	i	-72	i	i	i	i
Cc1ccc(N=Nc2ccc(C)cc2NC(=O)Nc2ccccc2F)cc1	i	-67	nt	?	i	nt
Cc1cccn2c(=O)c(C(=O)N3CCN(c4ccccc4)CC3)cnc12	nt	i	i	nt	i	nt

Screening results deposited in PubChem BioAssay by National Center for Advancing Translational Sciences (NCATS).
